Screening results from PubChem BioAssay.
Shown are actives, neighbours in structure and some others; about 1.7% of the full set was active somewhere.
GLP1R ag: qHTS of GLP-1 Receptor Agonists; hit rate 0.007% among 380,000; Glucagon-like peptide 1 receptor (Homo sapiens), P43220; Potency, µM (top dose mostly 45.6 µM), for inactives: top-dose activation, most hits filed as activators; HEK293 GLP-1R CRE-luciferase, luminescence, 4-6 h; cells express a hypersensitive GLP-1R form; further: % of control where 0% means no effect
Target sequence (P43220 whole entry, looked up): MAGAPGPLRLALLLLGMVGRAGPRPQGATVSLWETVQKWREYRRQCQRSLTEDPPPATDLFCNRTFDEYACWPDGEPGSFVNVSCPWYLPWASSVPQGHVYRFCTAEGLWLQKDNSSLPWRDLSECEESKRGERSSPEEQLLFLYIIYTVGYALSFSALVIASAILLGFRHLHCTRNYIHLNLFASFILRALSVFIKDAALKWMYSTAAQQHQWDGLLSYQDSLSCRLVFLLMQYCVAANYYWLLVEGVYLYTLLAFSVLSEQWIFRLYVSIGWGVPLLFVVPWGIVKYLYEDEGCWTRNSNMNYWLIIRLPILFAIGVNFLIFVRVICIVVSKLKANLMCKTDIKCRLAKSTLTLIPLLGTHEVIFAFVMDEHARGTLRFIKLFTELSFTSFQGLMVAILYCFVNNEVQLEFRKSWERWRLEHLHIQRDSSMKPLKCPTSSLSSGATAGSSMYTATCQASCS
HEK293 tox: qHTS of GLP-1 Receptor Inverse Agonists: Cytotox Screen; HEK293 cAMP-luciferase reporter cells, luminescence, 24 h; Potency, µM (series often up to 38.3 µM), inactives show at the highest dose activity change, negative = inhibition, actives largely listed as inhibitors; hit rate 0.13% among 410,000;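 further: loss of luciferase light is scored as toxicity; on the % scale 0 is the no-effect control and ±100 the full control effect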
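Cells in DMEM/10% Nu serum/1% pen-strep, 1536-well format. Pre-incubated 12 h, dosed with 23 nL compound, incubated a further 24 h. Luciferase detection, 12 min at room temp, luminescence.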
GLP-1R inv ag: qHTS of GLP-1 Receptor Inverse Agonists (Inhibition Mode); Glucagon-like peptide 1 receptor (Homo sapiens), P43220; Potency, µM (doses to about 38.3 µM), for inactives: at the top dose activity change, negative = inhibition, usual class: inhibitors; HEK293 GLP-1R CRE-luciferase, luminescence, 24 h; GLP-1R form is constitutively active; AID 624417, 2012; hit rate 1.6% among 410,000; further: on the % scale 0 is the no-effect control and ±100 the full control effect; nearly all actives have a fitted effect of over 55% in size
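Assay principle: reduced luminescence from a cAMP-responsive reporter in HEK293 cells co-expressing a constitutively active GLP-1R. Conditions: 24 hr compound incubation, 37 deg C, 5% CO2.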
Starred values were filed as active, the others as inactive; ? = inconclusive; . = not tested or not shown; [ ] = remark or other dose. The call rests on the fitted dose curve; in most records, active means well fitted curve in the direction sought with a large enough effect; inconclusive means small, poorly fitted or top-dose-only effect, or another doubt; inactive means no such curve, though single readings can be large; an effect the other way counts as inactive or inconclusive. Potency means the concentration at half of the fitted maximal effect.

SMILES | GLP1R ag | HEK293 tox | GLP-1R inv ag
COc1cccc(NS(=O)(=O)c2ccc3c(c2)NC(=O)C(C)S3)c1 (stereo not given) | 6% | 0% | -15%
CCC(C)n1c(SCc2ccc(C(C)(C)C)cc2)nc2ccsc2c1=O (stereo not given) | . | 20% | 1%
COc1ccc(OC)c(NC(=O)NNC(=O)CCCOc2ccc(Cl)cc2C)c1 | 5% | 5% | 10µM*
Cc1ccc(S(=O)(=O)N2CCCC2)cc1[N+](=O)[O-] | -3% | 0% | 10%
O=C(O)Cn1cc(/C=C/[N+](=O)[O-])c2ccccc21 | 0% | 17%[7.66 µM] | -13%[7.66 µM]
CCN1CCCC1CNS(=O)(=O)c1c(C)cc(C)cc1C (stereo not given) | 1% | 4.5µM* | -65%
CCCCc1cc(=O)oc2c3c(cc(OCC(=O)NCCCO)c12)OC(C)(C)CC3 | 17% | -3% | 73%
CCOC(=O)c1ccc(NC(=O)Nc2ccc(F)cc2)cc1 | -6% | ? | 4.5µM*
Nc1nc(SCc2ccc(Cl)cc2Cl)c2ncn(C3OC(CO)C(O)C3O)c2n1 (stereo not given) | 7% | -15% | -24%
CCC1Nc2ncnc(N3CCN(c4ccccn4)CC3)c2N(Cc2ccc(Cl)cc2)C1=O (stereo not given) | 0% | -2% | ?
Cc1ccc(NC(=O)CN2C(=O)C(c3ccc(C)cc3)=NC23CCCCCC3)cc1 | . | -19% | 10µM*
CC1CCCC(NC(=O)NC(=O)COC(=O)C2=NN(c3ccccc3)C(=O)CC2)C1C (stereo not given) | -3% | -34% | -2%
CCCC1=Nc2cc(C(=O)NCCN3CCOCC3)ccc2Sc2ccccc21 | 6% | -1% | ?
O=C(Nc1cc(C(F)(F)F)ccc1Cl)c1ccc(NC(=O)C(F)(F)F)cc1 | 24% | -1% | ?
N#Cc1c(N2CCN(c3ccc(F)cc3)CC2)nc(N)c2c(N)nc3c(c12)CC(=O)N3C1CC1 | 0% | -14% | 2%
COc1cccc(NC(=O)CSc2nc3c(sc4ccccc43)c(=O)n2CCN(C)C)c1 | 7% | -1% | -7%
CC1CCCC(C)N1C(=O)Cn1cc(/C=C2/C(=O)Nc3ccccc32)c2ccccc21 (stereo not given) | 0% | ? | 5.6µM*
Cc1ccn2c(Nc3ccc4c(c3)OCO4)c(-c3ccc(N(C)C)cc3)nc2c1 | . | -12% | ?
O=C(CCc1ccc(S(=O)(=O)NC2CCCCC2)cc1)Nc1ccccc1 | -4% | -3% | ?
COc1ccc(C(=O)NCC(c2ccco2)N2CCc3ccccc32)c(OC)c1 (stereo not given) | 17% | -2% | 8.9µM*
CCCNC(=O)c1ccc2c(=O)n3c(-c4ccc(C)cc4)csc3nc2c1 | 9% | -4% | 12%
O=C(c1ccc(CN2CCc3ccccc3C2)cc1)N1CCN(c2ccc(F)cc2)CC1 | 0% | -28% | 2µM*
CCOC(=O)c1cc(-c2ccccc2)sc1NC(=O)C(C)C | 7% | 4% | -26%
O=C1CC(c2ccc3c(c2)OCCO3)Oc2ccc([N+](=O)[O-])cc21 (stereo not given) | -8% | 6% | -36%
COc1cccc(NC(=O)NCCc2ccc(Cl)cc2)c1 | 10% | 1% | 10µM*
SMILES | GLP1R ag | HEK293 tox | GLP-1R inv ag
Cc1ccc(S(=O)(=O)N2CCCC2)cc1C(=O)NCC(C)(C)N1CCOCC1 | 1% | -16% | 15%
O=C(COC(=O)CSc1ccc([N+](=O)[O-])cc1)NCCCc1ccccc1 | -5% | -15% | 6%
C=CCC[C@@H](Cc1ccc(F)cc1)C(=O)OC[C@@H](NC(=O)[C@@H](CC=C)CC(=O)N[C@@H](CO)Cc1ccccc1)C(C)(C)C | -2% | -22% | 10µM*
CC1Cn2cc(C(=O)Nc3ccccc3C(F)(F)F)c(=O)c3c(Cl)ccc(c32)O1 (stereo not given) | . | -7% | -2%
CCOC(=O)CN(C(=O)c1snc(C(N)=O)c1N)C(C(=O)NC1CCCCC1)c1ccc(F)cc1 (stereo not given) | 4% | -23% | 30%
Cc1ccc(C(CNS(=O)(=O)c2ccc(Br)cc2)N2CCN(C)CC2)cc1 (stereo not given) | -1% | -10% | 7.9µM*
COc1ccc(S(=O)(=O)N2CCOCC2)cc1C(=O)Nc1ccc(N2CCCCCC2)cc1 | 3% | -22% | 10µM*
COC(=O)N1CCCCC1c1cc(C(=O)NCc2cccnc2)no1 (stereo not given) | -2% | 8% | 3%
NCCCC(N)C(=O)O (stereo not given) | 0% | . | .
CCOC(=O)c1c(NC(=O)Cc2ccccc2)sc2c1CC(C)(C)NC2(C)C | ? | 0% | ?
CN(C)CCNC(=O)c1ccc2c(=O)n(Cc3ccc(Cl)cc3)c(=S)[nH]c2c1 | 7% | ? | 3.2µM*
O=C(CN1C(=O)C2(SCC(=O)N2c2cccc(F)c2)c2ccccc21)NCc1ccccc1Cl (stereo not given) | -1% | -15% | 8.9µM*
CC(C)n1c(SCC(=O)Nc2ccc(F)cc2)nc2c(oc3ccccc32)c1=O | . | -1% | -1%
